Unmarked numbers belong to inactive results. Unless noted, how the calls were made is not given here.
Further: test concentration not given here.

In the first assay the target is Dihydroorotate dehydrogenase (quinone), mitochondrial (Plasmodium falciparum (isolate 3D7)) (UniProt Q08210). Put plainly: inhibition of P. falciparum DHODH – biochemical, C-terminal His tag, absorbance 600 nm, primary screen (AID 1175).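 Further: recombinant parasite enzyme with a five histidine tag at its C terminus.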 The conditions noted are these: PfDHODH enzyme, DCIP absorbance 600 nm; higher = more signal, called active from +8 up or from −8 down.
Sequence of Dihydroorotate dehydrogenase (quinone), mitochondrial (Plasmodium falciparum (isolate 3D7)) (Q08210 whole entry, looked up): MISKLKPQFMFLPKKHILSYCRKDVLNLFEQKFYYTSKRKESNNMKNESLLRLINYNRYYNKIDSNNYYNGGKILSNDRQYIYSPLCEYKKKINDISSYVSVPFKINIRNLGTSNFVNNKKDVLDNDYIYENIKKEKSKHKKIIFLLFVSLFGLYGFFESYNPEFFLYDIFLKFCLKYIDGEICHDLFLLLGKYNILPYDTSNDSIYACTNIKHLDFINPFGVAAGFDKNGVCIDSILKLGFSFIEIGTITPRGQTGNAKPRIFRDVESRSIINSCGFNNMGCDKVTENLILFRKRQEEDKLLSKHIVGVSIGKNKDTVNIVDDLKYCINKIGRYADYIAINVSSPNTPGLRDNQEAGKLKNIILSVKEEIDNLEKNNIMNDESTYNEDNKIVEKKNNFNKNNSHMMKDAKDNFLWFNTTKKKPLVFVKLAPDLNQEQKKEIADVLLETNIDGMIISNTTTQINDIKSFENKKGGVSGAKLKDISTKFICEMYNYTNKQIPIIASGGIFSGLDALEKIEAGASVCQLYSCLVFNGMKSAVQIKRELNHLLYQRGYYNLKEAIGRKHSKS
As for `COC(=O)Cn1c(C(=O)N(C)C)cc2c1C[C@H]1CN(C(=O)c3ccccc3)[C@@](Cc3ccc(F)cc3)(C(=O)OC)[C@@H]21`, the composite z-score is 0.289.

Turning to `C=CCNC(=O)[C@H]1[C@@H]2C(=O)O[C@@H](c3ccccc3)[C@@H](c3ccccc3)N2[C@@H](c2ccc(O)cc2)[C@]12C(=O)N(C(=O)OCCOC)c1ccccc12`, the composite z-score is 0.747.

Regarding `CC(C)N1C(=O)c2ccccc2[C@@H](C(=O)NC2CC2)[C@@H]1c1ccc(CO)cc1`, the composite z-score is -0.54.

`O=C1N(Cc2ccccc2)Cc2ccccc2[C@@H]2OC(c3ccc(OCCCO)cc3)=N[C@]12CCS(=O)(=O)c1ccccc1`: the composite z-score is 0.094.

Turning to `CC(C)C(=C=CC[C@H](O)c1ccc(OCCO)cc1)C[C@H](O)c1ccccn1`, the composite z-score was -0.575.

Consider `COC(=O)c1nc2oc1CC[C@@H](CO)NC(=O)N(C)Cc1cnnn1C[C@H](Cc1ccccc1)NC2=O`, for which the composite z-score is -0.288.

Turning to `CCOC(=O)C[C@H]1[C@H](OC(=O)Cc2ccc3c(c2)OCO3)[C@@H](NC(=O)Cc2ccc(OC)cc2)c2cc(OCCCO)ccc2N1C(=O)c1ccc2ccccc2n1`, the composite z-score is -0.689.

Consider `CCCCCCCCCCC(O)C1C=CC2C(=O)N(C)C(=O)C2N1NC(=O)OC(C)(C)C` (stereo not drawn), for which the composite z-score was 1.1.

Take `O=C1NC(=O)C2C1C=CC(C(O)c1c(F)cccc1Cl)N2Nc1ccc(Cl)cc1Cl` (stereo not drawn): the composite z-score was 0.0047.

Turning to `O=C1O[C@H](c2ccccc2)[C@H](c2ccccc2)N2[C@H]1[C@@H](C(=O)Nc1nc3ccccc3s1)[C@]1(C(=O)Nc3ccc(C#CC4(O)CCCCCC4)cc31)[C@H]2c1ccccc1OCCO`, the composite z-score is -1.28.

Take `CC(C)[Si](C#C[Si](C(C)C)(C(C)C)C(C)C)(O[C@H](C)c1cn([C@H](CO)Cc2ccccc2)nn1)C(C)C`: the composite z-score is -0.487.

Take `COCCCNC(=O)[C@@]1(Sc2ccc(C)cc2)CC(=O)N(C2CCCCC2)[C@@H]1c1ccc(CO)cc1`: the composite z-score is -0.0365.

Turning to `O=C1C2C=CC(C(O)c3ccccc3)N(Nc3ccccc3F)C2C(=O)N1c1ccccc1` (stereo not drawn), the composite z-score was -0.104.

As to `CCC[C@@H]1C[C@@]1(CCC)[C@@H](NC(=O)OCc1ccccc1)c1ccc(-c2ccccc2)cc1`, the composite z-score is -0.251.

`N#Cc1ccc(C(O)C2C=CC3C(=O)N(c4ccccc4)C(=O)C3N2Nc2ccccc2)cc1` (stereo not drawn): the composite z-score was -0.561.

Consider `C=CCC(OC(C)=O)[C@@H]1[C@@H](N(Cc2ccc(-c3ccccc3)cc2)C(=O)Cc2ccc(F)cc2)c2cc(OCCCO)ccc2N1C(=O)Cc1ccc(OC)cc1` (stereo partly drawn), for which the composite z-score was -0.433.

As for `COc1ccc([Si](C)(C)[C@@H]2[C@@H](CC(=O)N(CCO)Cc3ccccc3)O[C@]3(C(=O)N(c4ccccc4)c4ccccc43)[C@H]2C)cc1`, the composite z-score was 0.818.

As for `COC(=O)[C@@]1(Cc2ccccc2)[C@@H]2C(=CC(=O)[C@H]2CC(=O)C(=O)N(C)C)CN1C(=O)c1ccccc1`, the composite z-score is -0.435.

Consider `CN(C)C(=O)[C@@]1(Cc2ccccc2CN=[N+]=[N-])N=C(c2ccc(OCCCO)cc2)O[C@H]1c1ccccc1CN=[N+]=[N-]`, for which the composite z-score is 2.07.

As to `CCOc1cc(C(O)C2C=CC3C(=O)N(c4ccccc4)C(=O)C3N2Nc2ccc(C#N)cc2)ccc1O` (stereo not drawn), the composite z-score is 0.45.

As for `COc1ccc([Si](C)(C)[C@@H]2[C@@H](CC(=O)N3Cc4ccccc4C[C@H]3CO)O[C@]3(C(=O)N(Cc4cccc(N5C(=O)c6cccc7cccc5c67)c4)c4ccccc43)[C@H]2C)cc1`, the composite z-score was -3.83.

As to `COc1ccc(-c2nc(-c3ccccc3)c3c(c2C)CO[Si]3(C(C)C)C(C)C)cn1`, the composite z-score was 0.366.

Tested on in a further assay: not listed separately
Put plainly: inhibition of PAO1 biofilm formation – strain PAO1, LB-PBS medium, absorbance 600 nm, primary screen (AID 1176). The note with it: P. aeruginosa PAO1 growth/biofilm, A600, 12 h; higher = more signal.
For `CCOC(=O)C[C@H]1[C@H](OC(=O)Cc2ccc3c(c2)OCO3)[C@@H](NC(=O)CC(C)C)c2cc(OCCCO)ccc2N1C(=O)Cc1ccc(OC)cc1`, the z-score was 0.101.

On to `CCOC(=O)C1=C[C@@H](c2ccccc2)N(S(=O)(=O)c2ccc(C)cc2)[C@H]1c1ccccc1Cl`, for which the z-score was 0.244.

In the case of `C[N+](C)(C)CCCC[C@@H]1NC(=O)[C@H]2C[C@@H](C(=O)NCCCCCCN)[C@@H](c3ccc(O)cc3)N2C1=O`, the z-score is -0.515.

For the compound `C=C(COC)C(=O)CC[C@@H](OC(=O)c1cccnc1)c1ccc(OCCO)cc1`, the z-score is 0.178.

Take `COC(=O)[C@@]1(Cc2ccc(OC)cc2)[C@H]2c3cc(C(=O)N4CCCC4)n(Cc4c(-c5ccccc5)noc4C)c3C[C@H]2CN1C(=O)c1ccccc1`: the z-score is -0.526.

Turning to `COCCCNC(=O)[C@]1(CCS(=O)(=O)c2ccccc2)N=C(c2ccc(OCCCO)cc2)O[C@@H]1c1ccccc1CN=[N+]=[N-]`, the z-score is 0.438.

On to `COC(=O)[C@@]1(Cc2ccc(F)cc2)[C@H]2c3cc(C(=O)N(C)C)n(CCc4ccc(O)c(OC)c4)c3C[C@H]2CN1C(=O)c1ccccc1`, for which the z-score is -0.263.

As to `COC(=O)[C@@]1(Cc2ccccc2)[C@H]2c3cc(C(=O)N(C)C)n(CCN4CNCC4=O)c3C[C@H]2CN1C(=O)c1ccccc1`, the z-score is -0.0703.

Take `O=C1O[C@H](c2ccccc2)[C@H](c2ccccc2)N2[C@H]1[C@@H](C(=O)Nc1nc3ccccc3s1)[C@]1(C(=O)Nc3ccc(C#CCCO)cc31)[C@H]2c1ccc(O)cc1`: the z-score was 1.04.

In the case of `COC(=O)c1cn(C[C@@H](Cc2ccccc2)NC(=O)N[C@H](CO)CCc2oc(C(C)=O)c(C(=O)OC)c2C(=O)OC)nn1`, the z-score is -0.227.

`COCCOC(=O)N1C(=O)[C@@]2(c3cc(C#CC4=CCCCC4)ccc31)[C@H](C(=O)N1CCCCCCC1)[C@H]1C(=O)O[C@H](c3ccccc3)[C@H](c3ccccc3)N1[C@@H]2c1ccc(O)cc1`: the z-score was 1.51.

Turning to `CCOC(=O)C[C@H]1[C@H](OC(=O)c2ccccc2-c2ccccc2)[C@@H](NC(=O)C2CCCCC2)c2cc(OCCCO)ccc2N1C(=O)Cc1ccc(OC)cc1`, the z-score was 0.0238.

On to `COc1ccc(-c2cc3c(c(CCc4ccccc4)n2)[Si](C(C)C)(C(C)C)OC3)cn1`, for which the z-score is -1.29.

For the compound `COC(=O)[C@@]1(Cc2ccccc2)[C@H]2c3cc(C(=O)N(C)C)n(CCc4ccc(O)c(OC)c4)c3C[C@H]2CN1C(=O)c1ccccc1`, the z-score was 0.454.

`COC(=O)Cn1c(C(=O)N(C)C)cc2c1C[C@H]1CN(C(=O)c3ccccc3)[C@@](Cc3ccc(F)cc3)(C(=O)OC)[C@@H]21`: the z-score was 0.743.

For `C=CCNC(=O)[C@H]1[C@@H]2C(=O)O[C@@H](c3ccccc3)[C@@H](c3ccccc3)N2[C@@H](c2ccc(O)cc2)[C@]12C(=O)N(C(=O)OCCOC)c1ccccc12`, the z-score is 0.229.

For the compound `CC(C)N1C(=O)c2ccccc2[C@@H](C(=O)NC2CC2)[C@@H]1c1ccc(CO)cc1`, the z-score is 0.277.

As for `O=C1N(Cc2ccccc2)Cc2ccccc2[C@@H]2OC(c3ccc(OCCCO)cc3)=N[C@]12CCS(=O)(=O)c1ccccc1`, the z-score was 1.91.

`CC(C)C(=C=CC[C@H](O)c1ccc(OCCO)cc1)C[C@H](O)c1ccccn1`: the z-score is 0.379.

Regarding `COC(=O)c1nc2oc1CC[C@@H](CO)NC(=O)N(C)Cc1cnnn1C[C@H](Cc1ccccc1)NC2=O`, the z-score is 0.383.

Take `CCOC(=O)C[C@H]1[C@H](OC(=O)Cc2ccc3c(c2)OCO3)[C@@H](NC(=O)Cc2ccc(OC)cc2)c2cc(OCCCO)ccc2N1C(=O)c1ccc2ccccc2n1`: the z-score was 0.82.

As to `CCCCCCCCCCC(O)C1C=CC2C(=O)N(C)C(=O)C2N1NC(=O)OC(C)(C)C` (stereo not drawn), the z-score is 0.0337.

Consider `O=C1NC(=O)C2C1C=CC(C(O)c1c(F)cccc1Cl)N2Nc1ccc(Cl)cc1Cl` (stereo not drawn), for which the z-score was 1.44.

As to `O=C1O[C@H](c2ccccc2)[C@H](c2ccccc2)N2[C@H]1[C@@H](C(=O)Nc1nc3ccccc3s1)[C@]1(C(=O)Nc3ccc(C#CC4(O)CCCCCC4)cc31)[C@H]2c1ccccc1OCCO`, the z-score is 3.52.

`CC(C)[Si](C#C[Si](C(C)C)(C(C)C)C(C)C)(O[C@H](C)c1cn([C@H](CO)Cc2ccccc2)nn1)C(C)C`: the z-score is 1.01.

As for `COCCCNC(=O)[C@@]1(Sc2ccc(C)cc2)CC(=O)N(C2CCCCC2)[C@@H]1c1ccc(CO)cc1`, the z-score was -0.438.

Turning to `O=C1C2C=CC(C(O)c3ccccc3)N(Nc3ccccc3F)C2C(=O)N1c1ccccc1` (stereo not drawn), the z-score is 0.629.

On to `CCC[C@@H]1C[C@@]1(CCC)[C@@H](NC(=O)OCc1ccccc1)c1ccc(-c2ccccc2)cc1`, for which the z-score was 0.191.

For the compound `N#Cc1ccc(C(O)C2C=CC3C(=O)N(c4ccccc4)C(=O)C3N2Nc2ccccc2)cc1` (stereo not drawn), the z-score is 1.06.

Take `C=CCC(OC(C)=O)[C@@H]1[C@@H](N(Cc2ccc(-c3ccccc3)cc2)C(=O)Cc2ccc(F)cc2)c2cc(OCCCO)ccc2N1C(=O)Cc1ccc(OC)cc1` (stereo partly drawn): the z-score is -0.431.

On to `COc1ccc([Si](C)(C)[C@@H]2[C@@H](CC(=O)N(CCO)Cc3ccccc3)O[C@]3(C(=O)N(c4ccccc4)c4ccccc43)[C@H]2C)cc1`, for which the z-score was 1.26.

Turning to `COC(=O)[C@@]1(Cc2ccccc2)[C@@H]2C(=CC(=O)[C@H]2CC(=O)C(=O)N(C)C)CN1C(=O)c1ccccc1`, the z-score was -0.0856.

`CN(C)C(=O)[C@@]1(Cc2ccccc2CN=[N+]=[N-])N=C(c2ccc(OCCCO)cc2)O[C@H]1c1ccccc1CN=[N+]=[N-]`: the z-score was 1.35.

On to `CCOc1cc(C(O)C2C=CC3C(=O)N(c4ccccc4)C(=O)C3N2Nc2ccc(C#N)cc2)ccc1O` (stereo not drawn), for which the z-score is 0.888.

For the compound `COc1ccc([Si](C)(C)[C@@H]2[C@@H](CC(=O)N3Cc4ccccc4C[C@H]3CO)O[C@]3(C(=O)N(Cc4cccc(N5C(=O)c6cccc7cccc5c67)c4)c4ccccc43)[C@H]2C)cc1`, the z-score was 1.42.

Turning to `COc1ccc(-c2nc(-c3ccccc3)c3c(c2C)CO[Si]3(C(C)C)C(C)C)cn1`, the z-score was 1.35.

Values taken from PubChem BioAssay.
